Bioassay records deposited in PubChem BioAssay by National Center for Advancing Translational Sciences (NCATS).
Most compounds without a hit are left out; they make up all but 5.8% or so of the library.
KB-V1 cytotox: kills drug-selected multidrug resistant KB-V1 cells; KB-V1 MDR cells viability, CellTiter-Glo, 72 h; Potency, µM (titrated, usually from 46.1 µM), actives largely listed as cytotoxic; 400,000 tested, 3.4% active; also: % is scaled to controls: 0 for no effect and ±100 for the full control effect; nearly all actives have a fitted effect of over 60% in size
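Potencies derive from concentration-effect curves fitted to normalized luminescence (CellTiter-Glo) of KB-V1 cells treated for 72 h at 37 degrees C in phenol-red-free DMEM containing 10% FBS.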
MCF10A rerep: DNA re-replication induction in MCF 10a cells | 350,000 tested, 2.9% active | Potency, µM (highest dose often 46.1 µM), without a hit: top-dose activity, positive = re-replication, hits mostly activators | MCF 10A DNA re-replication, Hoechst nuclear intensity, 48 h | AID 624296; also: % of control where 0% means no effect; nearly all actives have a fitted effect of over 50% in size
ALOX12 inh: ALOX12 (human) lipoxygenase inhibition; P18054; purified 12hLO, xylenol orange hydroperoxide absorbance; Potency, µM (top dose mostly 108 µM), for the others: at the highest dose activity change, negative = inhibition, most hits filed as inhibitors; 580,000 tested, 1.1% active; also: % is scaled to controls: 0 for no effect and ±100 for the full control effect
Target sequence (P18054 whole entry, looked up): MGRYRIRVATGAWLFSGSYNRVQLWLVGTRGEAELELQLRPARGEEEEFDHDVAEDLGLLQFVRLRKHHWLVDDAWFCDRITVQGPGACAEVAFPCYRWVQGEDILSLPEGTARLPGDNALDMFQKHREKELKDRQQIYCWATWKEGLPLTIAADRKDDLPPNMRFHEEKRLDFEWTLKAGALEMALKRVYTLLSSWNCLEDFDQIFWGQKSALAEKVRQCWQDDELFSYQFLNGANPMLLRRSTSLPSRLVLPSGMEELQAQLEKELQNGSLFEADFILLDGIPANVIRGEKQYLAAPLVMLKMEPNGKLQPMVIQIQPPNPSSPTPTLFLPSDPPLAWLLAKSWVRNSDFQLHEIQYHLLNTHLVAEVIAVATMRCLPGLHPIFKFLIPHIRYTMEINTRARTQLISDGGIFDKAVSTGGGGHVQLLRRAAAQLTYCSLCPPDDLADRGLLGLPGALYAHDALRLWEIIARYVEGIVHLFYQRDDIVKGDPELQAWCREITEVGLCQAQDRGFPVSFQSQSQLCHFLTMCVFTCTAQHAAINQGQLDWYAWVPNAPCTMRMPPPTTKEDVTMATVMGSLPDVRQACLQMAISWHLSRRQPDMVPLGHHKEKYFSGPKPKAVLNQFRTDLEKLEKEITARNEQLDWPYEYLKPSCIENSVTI
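Purified human 12hLO at 150 nM in 25 mM Hepes, 0.01% Triton X-100, pH 7.0, preincubated 15 min at room temperature with compound. Reaction started with 40 uM arachidonic acid, 30 min at room temperature. Hydroperoxide measured by Fe-xylenol orange, 573/405 nm absorbance ratio.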
SW480 rerep: induces DNA re-replication in SW480 colon adenocarcinoma cells; Potency, µM (highest dose often 46.1 µM), for inactives: at the highest dose re-replication activation, most hits filed as activators; AID 624297; 340,000 tested, 1.8% active; SW480 DNA re-replication, Hoechst DNA content imaging, 48 h; also: % of control where 0% means no effect; nearly all actives have a fitted effect of over 55% in size
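First, 250 cells per well were seeded. Next, compound or vehicle (23 nL) was pinned in, plates sat 48 hr at 37 C. Finally Hoechst was added for 40 min before fluorescence scanning.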
KB-3-1 tox: KB-3-1 parental cell cytotoxicity | 400,000 tested, 1.4% active | AID 1347075 | Potency, µM (doses to about 46.1 µM), most hits filed as cytotoxic | KB-3-1 viability, CellTiter-Glo ATP luminescence, 72 h; also: % is scaled to controls: 0 for no effect and ±100 for the full control effect; nearly all actives have a fitted effect of over 60% in size
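Luminescent ATP read-out (CellTiter-Glo) measures survival of drug-naive KB-3-1 cells after 72 h compound exposure at 37 °C. Titration series was screened from lowest to highest concentration, with DMSO vehicle plates as background controls.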
PINK1 modulator: changes PINK1 expression; AID 624263; PINK1 immunofluorescence, high-content cytometry, 24 h; Potency, µM (series often up to 76.6 µM), for inactives: at the highest dose activation (PINK1 increase), actives largely listed as activators; 410,000 tested, 0.2% active; active = well fitted activation curve with a large enough effect; inconclusive = small, poorly fitted or top-dose-only effect; cell line not stated here; also: % of control where 0% means no effect; nearly all actives have a fitted effect of over 65% in size
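PINK1 protein level read as immunofluorescence by microplate cytometer in a fixed, stained stable cell line after 24 h exposure to five compound concentrations, with CCCP as control.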
* marks the source's active call; other numbers are inactive results; i = inactive; ? = inconclusive; / = no result given; ! = repeats disagree; [ ] = remark or other dose. Unless noted, calls follow the shape of the dose curve; as a rule, active = well fitted curve in the direction sought with a large enough effect; inconclusive = small, poorly fitted or top-dose-only effect, or another doubt; inactive = no such curve, though single readings can be large; an effect the other way counts as inactive or inconclusive. Potency is read from the fitted curve at half-maximal effect.

SMILES	KB-V1 cytotox	MCF10A rerep	ALOX12 inh	SW480 rerep	KB-3-1 tox	PINK1 modulator
CC1CCN(C(=O)CCSc2nc(-c3ccc4c(c3)OCO4)cc(C(F)(F)F)n2)CC1	/	/	-3%	/	/	/
O=C(CN(CCc1ccccc1)S(=O)(=O)c1ccc(Cl)cc1)N/N=C/c1ccc2c(c1)OCO2	9.2µM*	-1%	-6%	-53%	i	?
C=C(C)CNC(=S)N/N=C/c1ccsc1	/	/	-29%	/	/	/
Cc1ccc2nc(CO[C@H]3CN(Cc4ccc(C(F)(F)F)cc4)C[C@H]3F)[nH]c2c1	/	/	24%[176 µM]	/	/	/
Cc1cc(Cl)ccc1OCC(=O)Nc1ccncc1	?	16µM*	-63%	-22%	i	0%
Cc1cc(NC(=O)NC(=O)c2ccccc2NC(=O)CN)ccc1Oc1ncc(Br)cn1	?	?	-2%	2.9µM*	1.2µM*	2%
COc1ccc(C2CCCN2C(=S)Nc2cccc(Cl)c2)cc1OC (stereo unspecified)	i	4%	-7%	-1%	?	6%
CCn1c2ccccc2c2cc(/C(C)=N/O)ccc21	?	7%	?	-3%	?	-3%
CCN(CC(=O)Nc1c(F)cccc1F)C(=O)c1ccc(S(=O)(=O)N2CCC(C)CC2)cc1	21µM*	-1%	12%	0%	i	2%
OC1CCC(NCc2ccc(-c3cnc4c(OCc5ccccc5)nccn34)cc2)CC1 (stereo unspecified)	/	/	-1%[176 µM]	/	/	/
O=C(Nc1nnc(-c2ccc(Cl)cc2)o1)C1CCN(S(=O)(=O)c2cc(F)ccc2F)CC1	/	/	-4%	/	/	/
CCCn1c(=O)c2ccccc2n(CC(=O)N(C)c2cccc(Cl)c2)c1=O	/	/	-34%	/	/	/
Cc1ccccc1C(=O)N1CCN(c2ccc(NC(=O)c3ccc4c(c3)OCCO4)cc2)CC1	8.2µM*	16µM*	-3%	-8%	?	-1%
O=C(O)c1cccc(Nc2c3ccccc3nc3ccccc23)c1	i	17%	?	20%	i	0%
O=c1cc(O)c2c(=O)n(C3CCCCC3)c3ccccc3c2o1	4.1µM*	?	-9%	0%	?	4%[38.3 µM]
Cc1cc(C)n(S(=O)(=O)/C=C/c2ccccc2)n1	?	16µM*	-17%	?	?	16%[38.3 µM]
COc1ccc(C2c3ccc4ccccc4c3Oc3ncn(CCN4CCOCC4)c(=N)c32)cc1OC (stereo unspecified)	i	0%	?	-3%	i	1%
CC(=O)N1Cc2cc(C(=O)NCC(F)(F)F)nc(-c3cccc(-c4cccnc4)c3)c2[C@@H]1CCO	i	/	1%	/	4.1µM*	9%
Cc1cc(C)cc(-n2cccc2/C=C2/C(=N)N3C(=NC2=O)SN=C3S(C)(=O)=O)c1	i	?	?	-50%	?	1%
O=C(Cc1n[nH]c(=O)c2ccccc12)Nc1nc2c(s1)CCCC2	/	/	-8%	/	/	/
CC(C)Oc1cccc(C(=O)NC(=S)Nc2ccccc2)c1	i	-1%	22µM*	-30%	i	-1%
CCOc1ccc(C(=O)NC(=S)Nc2ccccc2N2CCOCC2)cc1Br	?	4%	25µM*	-10%	i	-1%
O=[N+]([O-])c1ccc2nc(-c3ccc(Cl)cc3)n(OCc3ccccc3)c2c1	i	7%	?	-11%	i	4%
COc1ccc(N2CCN(CC(=O)Nc3cccc(S(=O)(=O)N4CCOCC4)c3)CC2)cc1	10µM*	12%	?	-3%	?	1%
CC(C)(C)NC(=O)C(c1cccc2ccccc12)n1c(=O)c(-c2ccco2)nc2ccccc21 (stereo unspecified)	i	/	45µM*	/	i	/
SMILES	KB-V1 cytotox	MCF10A rerep	ALOX12 inh	SW480 rerep	KB-3-1 tox	PINK1 modulator
COC(=O)c1cc(Sc2cccc(Cl)c2Cl)ccn1	i	?	?	-5%	i	2%
COc1cc(C(c2c(C(=O)O)[nH]c3ccccc23)c2c(C(=O)O)[nH]c3ccccc23)ccc1OCc1ccccc1	i	6%	28µM*	3%	i	8%
CCn1c(CC(=O)Nc2ccc(F)cc2)nnc1SCC(=O)Nc1ccc2ccccc2c1	/	/	12%	/	/	/
CC(C)c1ccc(/C=C/c2[nH]c(=O)[nH]c(=O)c2[N+](=O)[O-])cc1	i	18µM*	?	-6%	i	-1%
Nc1ccccc1N1C(=O)c2ccccc2C1=O	/	/	3%	/	/	/
COc1cccc(-c2nnc(SCC(=O)N(C3CCCCC3)C3CCS(=O)(=O)C3)n2C)c1 (stereo unspecified)	/	/	-13%	/	/	/
CC(Oc1cccc(Cl)c1)C(=O)Nc1ccc(N2CCOCC2)cc1N1CCOCC1 (stereo unspecified)	16µM*	?	3%	-95%[9.22 µM]	i	6%
CC1(C)Cc2cccc(OCC(=O)OCC(=O)Nc3ccc(F)c(F)c3)c2O1	/	/	-14%	/	/	/
Cc1csc(NC(=O)c2sc3nc(-c4cccs4)ccc3c2N)n1	21µM*	1%	/	?	i	/
Cc1cc2[nH]c(=O)c(=O)[nH]c2cc1S(=O)(=O)N1CCN(c2cccc(Cl)c2)CC1	?	13%	?	-3%	i	13%
CC1(S(=O)(=O)O)CC(=O)c2ccccc2C1=O (stereo unspecified)	i	?	-21%	15µM*	?	?
Nc1nc2c(s1)C(c1ccc(Br)cc1)CC(=O)N2 (stereo unspecified)	/	/	27%	/	/	/
OCC1(CCOc2ccccc2)CCN(C2Cc3ccccc3C2)CC1	i	18µM*	-13%	0%	i	3%
CCOc1cc(C(=S)N2CCCCC2)ccc1OS(=O)(=O)c1ccc(Cl)cc1	2.9µM*	?	-21%	20%	?	6%[38.3 µM]
CCc1cc(C(c2ccc(OC)cc2)N2CCOCC2)c(NC(=O)c2ccco2)s1 (stereo unspecified)	/	/	7.1µM*	/	/	/
CCOc1ccccc1-n1nnnc1SCc1nc2ccccc2[nH]1	/	/	-5%	/	/	/
CCOC(=O)C1=C(C)NC2=C(C(=O)CC(c3ccc(OC)c(OC)c3)C2)C1c1ccc(C)o1 (stereo unspecified)	18µM*	4%	-12%	-5%	i	1%
O=c1oc2ccc(F)cc2cc1S(=O)(=O)N1CCc2ccccc2C1	/	/	4%	/	/	/
CCc1sc(C(=O)OCC(=O)c2ccc3c(c2)OCCO3)cc1C	/	/	-3%	/	/	/
